The record followed here is PubChem BioAssay.

Molecules are shown by their SMILES. Active and inactive are the calls of the source.

The nature of assay [1]: anti-His antibody binders, primary screen, artefact control for SMM control protein annotation, biochemical, small-molecule microarray, 635 nm fluorescence (AID 1128).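 Note: score merges feature fluorescence with signal-to-noise for each printed compound spot.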 The note with it: anti-His Alexa647 antibody binding, higher = more signal.
Assay [2] concerns Human papillomavirus type 1a E7 protein (residues 1-88). The experiment in a line: HPV1a E7 small-molecule binders, primary screen, biochemical, small-molecule microarray, residues 1-88, 635 nm (AID 1129). The note with it: small-molecule microarray binding, fluorescence 635 nm; higher = more signal.
For assay [3], the target named is Focal adhesion kinase 1 (Homo sapiens) (UniProt Q05397). The experiment in a line: small-molecule microarray binders of FAK, primary screen, biochemical, 635/667 nm fluorescence, BSA, DTT (AID 1130).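 Note: composite of spot emission at 667 nm and signal to noise over triplicate slides.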 The note with it: PTK2 binding, 635 nm fluorescence, higher = more signal.
Focal adhesion kinase 1 (Homo sapiens), sequence (Q05397 whole entry, looked up): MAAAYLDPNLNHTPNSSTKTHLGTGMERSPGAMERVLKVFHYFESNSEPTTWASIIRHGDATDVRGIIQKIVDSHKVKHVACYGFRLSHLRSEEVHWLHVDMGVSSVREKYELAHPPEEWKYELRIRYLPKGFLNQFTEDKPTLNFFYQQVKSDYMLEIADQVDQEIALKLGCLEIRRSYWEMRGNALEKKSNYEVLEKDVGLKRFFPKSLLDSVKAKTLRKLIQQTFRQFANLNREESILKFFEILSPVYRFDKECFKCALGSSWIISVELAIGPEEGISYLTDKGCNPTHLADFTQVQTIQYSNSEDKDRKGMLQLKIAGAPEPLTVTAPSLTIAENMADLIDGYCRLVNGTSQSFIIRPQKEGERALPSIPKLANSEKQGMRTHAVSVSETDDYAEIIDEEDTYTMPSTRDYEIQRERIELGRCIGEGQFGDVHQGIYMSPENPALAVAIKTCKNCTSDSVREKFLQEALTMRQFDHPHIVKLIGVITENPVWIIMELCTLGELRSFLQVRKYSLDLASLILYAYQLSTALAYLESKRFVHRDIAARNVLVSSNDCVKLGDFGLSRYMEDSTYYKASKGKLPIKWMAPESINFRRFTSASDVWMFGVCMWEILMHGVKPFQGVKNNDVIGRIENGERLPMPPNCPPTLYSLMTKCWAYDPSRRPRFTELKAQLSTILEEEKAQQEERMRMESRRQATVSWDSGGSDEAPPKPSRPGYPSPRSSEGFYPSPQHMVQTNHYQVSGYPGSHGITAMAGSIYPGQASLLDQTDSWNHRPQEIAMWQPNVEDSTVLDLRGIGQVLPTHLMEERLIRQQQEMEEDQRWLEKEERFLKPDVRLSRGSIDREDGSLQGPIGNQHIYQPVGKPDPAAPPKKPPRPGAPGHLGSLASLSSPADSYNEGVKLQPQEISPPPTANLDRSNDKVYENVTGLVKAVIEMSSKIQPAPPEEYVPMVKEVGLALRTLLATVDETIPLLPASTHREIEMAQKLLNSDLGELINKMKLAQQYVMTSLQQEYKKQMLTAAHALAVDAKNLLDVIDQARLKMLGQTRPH
The test system of assay [4] is Fibrinogen (Alexa647-labelled). The experiment in a line: fibrinogen binders on compound microarrays, profiling panel, artefact control for SMM control-protein annotation, biochemical, small-molecule microarray, 635/667 nm fluorescence (AID 1131).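 Note: z-score merges 667 nm fluorescence with per-spot signal-to-noise over triplicate slides.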 The note with it: fibrinogen-A647 binding fluorescence, higher = more signal.
For assay [5], the target named is Follistatin (Homo sapiens) (UniProt P19883). The experiment in a line: follistatin binders on small-molecule microarrays, primary screen, biochemical, small-molecule microarray, 635/667 nm fluorescence (AID 1132). The conditions noted are these: FST binding, 635 nm fluorescence, higher = more signal.
Follistatin (Homo sapiens), sequence (P19883 whole entry, looked up): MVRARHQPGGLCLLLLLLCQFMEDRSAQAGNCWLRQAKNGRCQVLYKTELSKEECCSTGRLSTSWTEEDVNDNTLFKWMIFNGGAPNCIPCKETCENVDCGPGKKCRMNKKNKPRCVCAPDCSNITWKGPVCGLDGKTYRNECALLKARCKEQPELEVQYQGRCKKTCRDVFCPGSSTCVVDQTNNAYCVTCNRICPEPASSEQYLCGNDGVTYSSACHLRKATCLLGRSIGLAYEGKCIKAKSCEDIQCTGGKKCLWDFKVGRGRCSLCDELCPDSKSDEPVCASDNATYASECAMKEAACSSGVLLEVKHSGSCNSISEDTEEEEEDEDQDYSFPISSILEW
The target of assay [6] is Fibroblast growth factor 2 (Homo sapiens) (UniProt P09038). The experiment in a line: FGF2 binders on small-molecule microarrays, primary screen, biochemical, small-molecule microarray, 635/667 nm fluorescence (AID 1133). The note with it: small-molecule microarray binding, FGF2, fluorescence 635/667; higher = more signal.
Fibroblast growth factor 2 (Homo sapiens), sequence (P09038 whole entry, looked up): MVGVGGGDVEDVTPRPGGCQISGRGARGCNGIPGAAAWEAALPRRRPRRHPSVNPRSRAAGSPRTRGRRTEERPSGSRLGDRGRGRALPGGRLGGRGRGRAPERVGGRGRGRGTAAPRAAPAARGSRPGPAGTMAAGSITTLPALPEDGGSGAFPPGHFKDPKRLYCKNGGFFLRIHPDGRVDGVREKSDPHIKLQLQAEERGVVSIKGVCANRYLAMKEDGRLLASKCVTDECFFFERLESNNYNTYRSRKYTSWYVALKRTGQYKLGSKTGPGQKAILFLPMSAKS
Assay [7] in a line: mitochondrial membrane potential change in A549 cells, profiling panel, cell-based, JC-1 fluorescence, basal, 24 h, 100 nL (AID 1138).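 Note: A549 lung adenocarcinoma cells under basal conditions with no added stimulus; test concentration not given here.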 The note with it: higher = more signal.
Assay [8] relates to Lefty1. Kind of assay: Lefty1 binders on small-molecule microarrays, primary screen, biochemical, small-molecule microarray, 635/667 nm fluorescence (AID 1139). The conditions noted are these: small-molecule microarray binding, fluorescence 635/667; higher = more signal.
Assay [9] concerns wheat germ agglutinin (Triticum aestivum), Alexa647-labelled. Kind of assay: wheat germ agglutinin binders on compound microarrays, profiling panel, artefact control for SMM control-protein annotation, biochemical, small-molecule microarray, 635/667 nm fluorescence (AID 1140).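 Note: score merges 667 nm feature emission with signal to noise over triplicate slides.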 The conditions noted are these: WGA-A647 binding, 635 nm fluorescence, higher = more signal.
Assay [10] concerns the target Luciferin 4-monooxygenase (Photinus pyralis) (UniProt P08659). Kind of assay: firefly luciferase enzyme inhibitors, primary screen, biochemical, luminescence, purified enzyme, 2006 set (AID 1141).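 Note: cell-free assay with purified firefly luciferase at 100 ng per well in PBS; test concentration not given here.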 The conditions noted are these: SteadyGlo luminescence, 30 min, higher = more signal, called active from +8 up or from −8 down.

Luciferin 4-monooxygenase (Photinus pyralis), sequence (P08659 whole entry, looked up): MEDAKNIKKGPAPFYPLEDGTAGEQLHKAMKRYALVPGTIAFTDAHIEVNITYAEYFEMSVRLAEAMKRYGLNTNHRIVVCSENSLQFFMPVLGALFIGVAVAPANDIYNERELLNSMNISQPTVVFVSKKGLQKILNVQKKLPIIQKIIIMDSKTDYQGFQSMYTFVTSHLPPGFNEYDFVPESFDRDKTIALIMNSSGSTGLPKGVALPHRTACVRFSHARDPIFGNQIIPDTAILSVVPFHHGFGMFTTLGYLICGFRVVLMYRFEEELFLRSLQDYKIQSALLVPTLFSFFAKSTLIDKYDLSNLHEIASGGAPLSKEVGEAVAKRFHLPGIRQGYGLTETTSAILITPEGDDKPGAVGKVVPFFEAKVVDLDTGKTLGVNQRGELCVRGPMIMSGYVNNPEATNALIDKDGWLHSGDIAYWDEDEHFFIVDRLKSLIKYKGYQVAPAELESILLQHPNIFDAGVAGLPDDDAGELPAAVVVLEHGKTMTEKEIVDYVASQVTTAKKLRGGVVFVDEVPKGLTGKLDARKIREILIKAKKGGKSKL

Turning to `CC(C)c1ccc(NN2C(C(O)C3=C[C@H]4C[C@@H](C3)C4(C)C)C=CC3C(=O)N(c4ccccc4)C(=O)C32)cc1` (stereo not given in full), the composite z-score in [1] was determined as 0.57; in assay [2], 1.07; in [3], 0.0505; in assay [4], 0.953; in assay [5], 1.11; in [6], 0.248. For the same compound, the composite z-score is 0.605 in [8] and 0.632 in assay [9]. For the same compound, the z-score in assay [7] is -0.894; in [10], -1.77 (inactive).
As for `C=CC[C@]1(C(N)=O)N=C(c2ccc(OCCCO)cc2)O[C@H]1c1ccccc1N=[N+]=[N-]`, the composite z-score was 1.98 in assay [1]; 0.766 in assay [2]; -0.336 in assay [3]; 0.753 in assay [4]; 1.12 in [5]; 0.812 in assay [6]. Also, the composite z-score in assay [8] was -0.0005; in assay [9], 0.762. Besides, the z-score is 1.62 in [7] and -14.1 (active) in assay [10].
In the case of `COCCOC(=O)N1C(=O)[C@@]2(c3cc(C#CCNC(N)=O)ccc31)[C@H](c1ccccc1OCCO)N1[C@H](c3ccccc3)[C@H](c3ccccc3)OC(=O)[C@H]1[C@@H]2C(=O)N1CCCCCCC1`, the composite z-score in [1] turned out to be 0.364; in [2], 1.17; in assay [3], 0.183; in [4], 0.858; in assay [5], 1.28; in assay [6], 0.937. The composite z-score came to 0.76 in [8] and 1.13 in assay [9]. For the same compound, the z-score in assay [7] was -1.51; in assay [10], -0.193 (inactive).
As for `C=CCNC(=O)[C@H]1[C@@H]2C(=O)O[C@@H](c3ccccc3)[C@@H](c3ccccc3)N2[C@@H](c2ccc(OCCO)cc2)[C@]12C(=O)N(C(=O)OCCOC)c1ccc(C#CCNC(N)=O)cc12`, the composite z-score was 1.9 in [1]; 1.15 in assay [2]; 0.621 in [3]; 0.811 in assay [4]; 1.37 in assay [5]; 1.71 in assay [6]. Besides, the composite z-score in assay [8] was determined as 0.707; in [9], 0.929. In addition, the z-score in assay [7] is -0.0216; in [10], -0.0331 (inactive).
With `[N-]=[N+]=NCc1ccccc1C[C@@]1(C(N)=O)N=C(c2ccc(OCCCO)cc2)O[C@@H]1c1ccccc1N=[N+]=[N-]`, the composite z-score is 1.16 in assay [1]; 1.24 in assay [2]; 0.0254 in [3]; 0.991 in assay [4]; 0.102 in [5]; -0.131 in assay [6]. Moreover, the composite z-score in [8] is -0.804; in [9] it was 0.68. Besides, the figures for the z-score in [7] and in assay [10] were 0.306 and -5.46 (inactive), respectively.
`[N-]=[N+]=NCc1ccccc1C[C@]1(C(=O)N2CCCCC2)COC(c2ccc(OCCCO)cc2)=N1`: the composite z-score in [1] worked out at 1.13; in assay [2], 1.07; in [3] it was 0.401; in [4], 0.932; in assay [5], 0.687; in assay [6], 0.765. Moreover, the composite z-score in assay [8] was -0.432; in [9], 0.827. The z-score in assay [7] is 2.45; in assay [10], -1.71 (inactive).
With `CCCN1C(=O)[C@@]2(c3ccc([N+](=O)[O-])cc3)CC(=O)N(C3CCCCC3)[C@@H]2c2ccc(CO)cc21`, the composite z-score was 0.993 in assay [1]; -0.281 in [2]; 0.584 in assay [3]; -0.138 in [4]; 1.2 in assay [5]; 1.08 in [6]. In addition, the results for the composite z-score in [8] and in assay [9] were 0.466 and 0.198, respectively. The z-score in assay [7] is -0.755; in assay [10], 0.289 (inactive).
For the compound `C=C(C(=O)CC[C@@H](OC(=O)c1ccccc1-c1ccccc1C(=O)O)c1ccc(CO)o1)C(C)C`, the composite z-score was 0.546 in assay [1]; 0.434 in assay [2]; -0.304 in assay [3]; 0.876 in assay [4]; 1.39 in assay [5]; 1.76 in assay [6]. The results for the composite z-score in assay [8] and in assay [9] were 1.51 and 0.707, respectively. Moreover, the z-score in assay [7] was 0.475; in [10], -3.22 (inactive).
For `C=CCNC(=O)[C@@H]1[C@H]2C(=O)O[C@H](c3ccccc3)[C@H](c3ccccc3)N2[C@H](c2ccc(OCCO)cc2)[C@@]12C(=O)N(C(=O)OCCOC)c1ccccc12`, the composite z-score in [1] came out at 1.25; in assay [2], 1.19; in assay [3], 0.986; in [4], 0.61; in assay [5], 1.29; in [6], 1.26. Besides, the composite z-score in [8] was found to be 0.581; in assay [9], 0.539. In addition, the z-score was 1.11 in assay [7] and 0.36 (inactive) in assay [10].
Turning to `CCCCCCc1nc(Cc2cc(OC)c(OC)c(OC)c2)c(C)c2c1[Si](C(C)C)(C(C)C)OC2`, the composite z-score is 0.0303 in assay [1]; 0.127 in assay [2]; -0.38 in assay [3]; -0.24 in assay [4]; 0.281 in assay [5]; 0.444 in [6]. In addition, the values for the composite z-score in [8] and in [9] were 0.267 and 0.108, respectively. Also, the results for the z-score in assay [7] and in [10] were 0.374 and -0.123 (inactive), respectively.
In the case of `[N-]=[N+]=Nc1ccccc1C[C@]1(C(N)=O)COC(c2ccc(OCCCO)cc2)=N1`, the composite z-score is 0.809 in [1]; -0.835 in assay [2]; 0.214 in assay [3]; -0.445 in assay [4]; 0.91 in assay [5]; -0.261 in [6]. In addition, the composite z-score was -0.954 in [8] and 0.99 in [9]. Besides, the z-score in assay [7] was -0.566; in [10], -8.73 (active).
Turning to `C=CC[C@H](OC(=O)Nc1ccc(SC)cc1)c1ccc(O)c(F)c1`, the composite z-score was 0.434 in assay [1]; 0.294 in assay [2]; -0.502 in assay [3]; -0.0381 in [4]; 0.137 in assay [5]; 0.244 in assay [6]. Besides, the composite z-score in assay [8] was -0.173; in assay [9], 0.541. Besides, the figures for the z-score in [7] and in assay [10] were -1.34 and -1.83 (inactive), respectively.
In the case of `C=CCN1C(=O)[C@@]2(O[C@@H](CCO)[C@H]([Si](C)(C)c3ccc(OC)cc3)[C@H]2C)c2cc(N3CCCCC3=O)ccc21`, the composite z-score in assay [1] was 2.63; in assay [2], 1.16; in assay [3], -0.19; in assay [4] it was 0.745; in assay [5], 1.36; in [6], 0.821. The composite z-score came to 1.23 in assay [8] and 0.302 in assay [9]. Also, the z-score in [7] was 0.225; in assay [10], -0.0999 (inactive).
As for `CCCCCCCCCCC(O)C1C=CC2C(=O)N(C)C(=O)C2N1Nc1ccccc1` (stereo not given), the composite z-score in assay [1] is -0.901; in assay [2] it was -0.339; in assay [3], 0.365; in assay [4], -0.624; in assay [5] it was -1.68; in assay [6], -1.84. Moreover, the composite z-score in [8] was -1.75; in assay [9], -0.848. Besides, the z-score is 0.172 in assay [7] and -0.319 (inactive) in [10].
With `C=CCNC(=O)[C@H]1[C@@H]2C(=O)O[C@@H](c3ccccc3)[C@@H](c3ccccc3)N2[C@@H](c2ccc(O)cc2)[C@]12C(=O)N(C(=O)OCCOC)c1ccc(C#Cc3ccc(OC)cc3)cc12`, the composite z-score was 0.91 in assay [1]; 1.13 in assay [2]; 0.319 in assay [3]; 0.658 in [4]; 0.751 in [5]; 0.817 in assay [6]. The composite z-score in [8] was found to be 0.402; in assay [9] it was 0.58. Further, the results for the z-score in [7] and in assay [10] were -1.33 and 0.39 (inactive), respectively.
Turning to `CC(C)c1ccc(NN2C(C(O)C(C)c3ccccc3)C=CC3C(=O)N(c4ccccc4)C(=O)C32)cc1` (stereo not given), the composite z-score in assay [1] was 1.63; in [2] it was 1.17; in [3], 0.531; in assay [4] it was 0.988; in [5], 1.2; in [6] it was 0.558. For the same compound, the composite z-score in assay [8] was 0.155; in assay [9] it was 1.19. The z-score in assay [7] was -0.864; in assay [10], 0.222 (inactive).
Consider `[N-]=[N+]=Nc1ccccc1C[C@]1(C(=O)N2CCCCC2)N=C(c2ccc(OCCCO)cc2)O[C@H]1c1ccccc1`, for which the composite z-score in assay [1] stood at 2.69; in assay [2], 1.2; in [3], 0.307; in assay [4] it was 0.934; in assay [5] it was 1.26; in assay [6] it was 1.38. The composite z-score in assay [8] was 0.225; in assay [9], 1.22. Moreover, the z-score in assay [7] is -0.0876; in assay [10], -1.99 (inactive).
